Experimental data: ChEMBL document CHEMBL1157539, “Thousands of chemical starting points for antimalarial lead identification” (Nature, 2010)

Tested on: Plasmodium falciparum
Test: GSK_TCMDC: Inhibition of Plasmodium falciparum 3D7 in whole red blood cells, using parasite LDH activity as an index of growth. Test compounds present at 2uM
Format: functional

| SMILES | Inhibition [%] |
| --- | --- |
| CN1c2ccccc2Sc2cc(CNCCSCCNCc3ccc4c(c3)Sc3ccccc3N4C)ccc21.Cl | 84 |
| CCNc1cc(C(=O)N[C@@H](Cc2ccccc2)[C@H](O)CNC(C)(C)CCCC(C)C)cc(N2CCCC2=O)c1.O=CO | 100 |
| CCN(CC)CCCC(C)Nc1c2ccccc2nc2c1ccc1ccccc12.Cl (stereo not given) | 96 |
| COc1cccc2c(NN=Cc3cccc(F)c3)ccnc12 | 99 |
| CNc1ccc(CNCc2ccc(-c3ccc(-c4nc5cc(C(F)(F)F)ccc5[nH]4)cc3)cc2)cc1.O=C(O)C(F)(F)F | 100 |
| COc1ccc2c(=O)c(I)c(C)[nH]c2c1 | 96 |
| CN(CCCc1c[nH]c2ccccc12)CC1CCN(C(=O)/C=C/c2ccc(Cl)c(Cl)c2)CC1 | 99 |
| O=C(c1ccc(-c2ccc(-c3nc4cc(F)ccc4[nH]3)cc2)cc1)N1CCCCC1CN1CCC(O)C1 (stereo not given) | 90 |
| CN1CCN(c2nc(NCCc3ccc(O)cc3)nc(NCc3ccccc3-c3ccc(C(F)(F)F)cc3)n2)CC1 | 90 |
| Cc1cccc(CNc2nc(C)cc(NCCC(=O)NCc3cccc(F)c3)n2)c1.O=C(O)C(F)(F)F | 84 |
| O=C(NCCCCN1CCC(c2ccc3c(c2O)CCCC3)CC1)c1ccc(-c2ccc(Cl)cc2)cc1 | 98 |
| CC(CCNc1c2ccccc2nc2ccccc12)N1CCN(C)CC1.Cl (stereo not given) | 100 |
| CC(C)NC(=N)NN=Cc1ccc(Cl)c(Cl)c1 | 100 |
| CCCOc1ccc(CCNCCCCNCCc2ccc(OCCC)c3ccccc23)c2ccccc12.CS(=O)(=O)O | 93 |
| NC(=O)C1CCN(Cc2ccc(-c3ccc(-c4nc5cc(C(F)(F)F)ccc5[nH]4)s3)cc2)CC1.O=C(O)C(F)(F)F | 99 |
| N=C(N)NC(=O)Nc1cc(Cl)c(Cl)c(C(F)(F)F)c1 | 100 |
| COc1ccc2nccc(CCC3(O)CCC(NCc4cc5c(cc4F)SCC(=O)N5)CC3)c2c1 (stereo not given) | 87 |
| O=C(O)C(F)(F)F.c1cc(-c2ccc(CNC3CCOCC3)cc2)cc(-c2nc3ccccc3[nH]2)c1 | 100 |
| Cl.Oc1ccc(Cc2cc(Oc3c(I)cc(CCc4ncc[nH]4)cc3I)ccc2O)cc1 | 100 |
| CC(=O)Nc1cccc(C(=O)Nc2cccc(-c3cccc(-c4nc5cc(F)ccc5[nH]4)c3)c2)c1 | 100 |

| SMILES | Inhibition [%] |
| --- | --- |
| CCCCCCN1CCC(CNCc2cccc([N+](=O)[O-])c2)CC1.O=C(O)C(F)(F)F | 95 |
| Cc1ccc(F)c(OC2CCN(c3ccc(C(=O)NC4CC4)cn3)CC2)c1 | 92 |
| CC1Cc2ccccc2N1CC(=O)Nc1cc(C(F)(F)F)ccc1-n1cncn1 (stereo not given) | 97 |
| Nc1nc(O)c2cc(CN(C=O)c3ccc(C(=O)N[C@@H](CCC(=O)O)C(=O)O)cc3)ccc2n1 | 93 |
| O=C(NC1CC1)c1cnc(N2CCC(Oc3ccc(Cl)cc3)CC2)c(Cl)c1 | 86 |
| CCN(CC)CC(O)c1cc(-c2ccc(C)cc2)nc2c(C)cc(C)cc12.Cl (stereo not given) | 100 |
| C[C@@H](CC1CCCCC1)OC(=O)N(C)[C@H]1CCN(C#N)C1 | 84 |
| Cl.N#Cc1ccc2c(c1)CN(CCC1CCC(NC(=O)c3cc4ccccc4cc3N)CC1)CC2 (stereo not given) | 80 |
| COc1ccc(NC(=O)C2CCN(CCCCCNC(=O)/C=C/c3ccc(Cl)c(Cl)c3)CC2)cc1 | 98 |
| Cn1ccnc1CNC(=O)c1ccc(-c2ccc(-c3nc4cc(C(F)(F)F)ccc4[nH]3)s2)cc1 | 100 |
| CC(C)(C)c1ccc(S(=O)(=O)Nc2ccccc2Cn2nc(N3CCNCC3)ccc2=O)cc1.O=C(O)C(F)(F)F | 98 |
| COc1ccc(NC(=O)[C@H](C)Nc2cc(C)nc(NCC3CCCCC3)n2)cc1.O=C(O)C(F)(F)F | 92 |
| COc1cccc(Nc2nccc(NCC(O)c3cccc(C(F)(F)F)c3)n2)c1 (stereo not given) | 96 |
| Cc1ccc(NC(=O)c2ccc3ncccc3c2)cc1OC1CCN(Cc2ccco2)C1.O=C(O)C(F)(F)F (stereo not given) | 86 |
| CC(C)NCc1ccc(-c2cccc(NC(=O)c3ccc(Cl)cc3)c2)cc1.O=C(O)C(F)(F)F | 100 |
| N#Cc1ccc(CNCCCCCCCNCc2ccc(-c3ccccc3)cc2)cc1 | 87 |
| COc1cccc2cc(C(=O)N[C@@H](CC(C)C)C(=O)N[C@H](C=NN3CCOC3=O)Cc3ccccc3)oc12 | 96 |
| Cc1cc2c(cc1C(F)(F)F)N(C(=O)Nc1ccc(C(=O)NC3CCN(Cc4ccccc4)C3)cc1)CC2 (stereo not given) | 100 |
| Cc1noc(C)c1-c1ccc2c(Nc3ccccc3N3CCOCC3)c(C(=O)NCc3ccccc3)cnc2c1.Cl | 91 |
| CN(CCCN(C)c1cc(NC(=O)c2ccc(F)cc2)ccn1)Cc1cccc(F)c1.O=C(O)C(F)(F)F | 83 |

Tested on: Plasmodium falciparum
Test: GSK_TCMDC: Inhibition of Plasmodium falciparum Dd2 in whole red blood cells, using parasite LDH activity as an index of growth. Test compounds present at 2uM
Format: functional

| SMILES | Inhibition [%] |
| --- | --- |
| CN1c2ccccc2Sc2cc(CNCCSCCNCc3ccc4c(c3)Sc3ccccc3N4C)ccc21.Cl | 44 |
| CCNc1cc(C(=O)N[C@@H](Cc2ccccc2)[C@H](O)CNC(C)(C)CCCC(C)C)cc(N2CCCC2=O)c1.O=CO | 81 |
| CCN(CC)CCCC(C)Nc1c2ccccc2nc2c1ccc1ccccc12.Cl (stereo not given) | 34 |
| COc1cccc2c(NN=Cc3cccc(F)c3)ccnc12 | 44 |
| CNc1ccc(CNCc2ccc(-c3ccc(-c4nc5cc(C(F)(F)F)ccc5[nH]4)cc3)cc2)cc1.O=C(O)C(F)(F)F | 98 |
| COc1ccc2c(=O)c(I)c(C)[nH]c2c1 | 96 |
| CN(CCCc1c[nH]c2ccccc12)CC1CCN(C(=O)/C=C/c2ccc(Cl)c(Cl)c2)CC1 | 25 |
| O=C(c1ccc(-c2ccc(-c3nc4cc(F)ccc4[nH]3)cc2)cc1)N1CCCCC1CN1CCC(O)C1 (stereo not given) | 100 |
| CN1CCN(c2nc(NCCc3ccc(O)cc3)nc(NCc3ccccc3-c3ccc(C(F)(F)F)cc3)n2)CC1 | 82 |
| Cc1cccc(CNc2nc(C)cc(NCCC(=O)NCc3cccc(F)c3)n2)c1.O=C(O)C(F)(F)F | 13 |
| O=C(NCCCCN1CCC(c2ccc3c(c2O)CCCC3)CC1)c1ccc(-c2ccc(Cl)cc2)cc1 | 72 |
| CC(CCNc1c2ccccc2nc2ccccc12)N1CCN(C)CC1.Cl (stereo not given) | 0 |
| CC(C)NC(=N)NN=Cc1ccc(Cl)c(Cl)c1 | 12 |
| CCCOc1ccc(CCNCCCCNCCc2ccc(OCCC)c3ccccc23)c2ccccc12.CS(=O)(=O)O | 52 |
| NC(=O)C1CCN(Cc2ccc(-c3ccc(-c4nc5cc(C(F)(F)F)ccc5[nH]4)s3)cc2)CC1.O=C(O)C(F)(F)F | 91 |
| N=C(N)NC(=O)Nc1cc(Cl)c(Cl)c(C(F)(F)F)c1 | 99 |
| COc1ccc2nccc(CCC3(O)CCC(NCc4cc5c(cc4F)SCC(=O)N5)CC3)c2c1 (stereo not given) | 48 |
| O=C(O)C(F)(F)F.c1cc(-c2ccc(CNC3CCOCC3)cc2)cc(-c2nc3ccccc3[nH]2)c1 | 100 |
| Cl.Oc1ccc(Cc2cc(Oc3c(I)cc(CCc4ncc[nH]4)cc3I)ccc2O)cc1 | 32 |
| CC(=O)Nc1cccc(C(=O)Nc2cccc(-c3cccc(-c4nc5cc(F)ccc5[nH]4)c3)c2)c1 | 44 |

| SMILES | Inhibition [%] |
| --- | --- |
| CCCCCCN1CCC(CNCc2cccc([N+](=O)[O-])c2)CC1.O=C(O)C(F)(F)F | 15 |
| Cc1ccc(F)c(OC2CCN(c3ccc(C(=O)NC4CC4)cn3)CC2)c1 | 72 |
| CC1Cc2ccccc2N1CC(=O)Nc1cc(C(F)(F)F)ccc1-n1cncn1 (stereo not given) | 97 |
| Nc1nc(O)c2cc(CN(C=O)c3ccc(C(=O)N[C@@H](CCC(=O)O)C(=O)O)cc3)ccc2n1 | 94 |
| O=C(NC1CC1)c1cnc(N2CCC(Oc3ccc(Cl)cc3)CC2)c(Cl)c1 | 75 |
| CCN(CC)CC(O)c1cc(-c2ccc(C)cc2)nc2c(C)cc(C)cc12.Cl (stereo not given) | 99 |
| C[C@@H](CC1CCCCC1)OC(=O)N(C)[C@H]1CCN(C#N)C1 | 62 |
| Cl.N#Cc1ccc2c(c1)CN(CCC1CCC(NC(=O)c3cc4ccccc4cc3N)CC1)CC2 (stereo not given) | 52 |
| COc1ccc(NC(=O)C2CCN(CCCCCNC(=O)/C=C/c3ccc(Cl)c(Cl)c3)CC2)cc1 | 0 |
| Cn1ccnc1CNC(=O)c1ccc(-c2ccc(-c3nc4cc(C(F)(F)F)ccc4[nH]3)s2)cc1 | 43 |
| CC(C)(C)c1ccc(S(=O)(=O)Nc2ccccc2Cn2nc(N3CCNCC3)ccc2=O)cc1.O=C(O)C(F)(F)F | 97 |
| COc1ccc(NC(=O)[C@H](C)Nc2cc(C)nc(NCC3CCCCC3)n2)cc1.O=C(O)C(F)(F)F | 13 |
| COc1cccc(Nc2nccc(NCC(O)c3cccc(C(F)(F)F)c3)n2)c1 (stereo not given) | 27 |
| Cc1ccc(NC(=O)c2ccc3ncccc3c2)cc1OC1CCN(Cc2ccco2)C1.O=C(O)C(F)(F)F (stereo not given) | 42 |
| CC(C)NCc1ccc(-c2cccc(NC(=O)c3ccc(Cl)cc3)c2)cc1.O=C(O)C(F)(F)F | 82 |
| N#Cc1ccc(CNCCCCCCCNCc2ccc(-c3ccccc3)cc2)cc1 | 10 |
| COc1cccc2cc(C(=O)N[C@@H](CC(C)C)C(=O)N[C@H](C=NN3CCOC3=O)Cc3ccccc3)oc12 | 70 |
| Cc1cc2c(cc1C(F)(F)F)N(C(=O)Nc1ccc(C(=O)NC3CCN(Cc4ccccc4)C3)cc1)CC2 (stereo not given) | 48 |
| Cc1noc(C)c1-c1ccc2c(Nc3ccccc3N3CCOCC3)c(C(=O)NCc3ccccc3)cnc2c1.Cl | 6 |
| CN(CCCN(C)c1cc(NC(=O)c2ccc(F)cc2)ccn1)Cc1cccc(F)c1.O=C(O)C(F)(F)F | 60 |
